Measured values as given in PubChem BioAssay (EPA / NIEHS).
Activity calls are given as the source filed them. How the source made its calls: active means hit-call score of the fitted dose curve at least 0.9, where 1 is the maximum; inactive means score below 0.9.

Columns and labels:
[1] = ATG_CRE_CIS: Attagene CIS-FACTORIAL HepG2 Assay for human cAMP Responsive Element (CRE) binding protein 3 (AID 2282926); settings: HepG2 CRE cis-reporter, Attagene multiplexed mRNA; actives raise or lower the signal
Procedure, shortened: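 Assay format: transient reporter transfection of HepG2, 24 h treatment, total RNA isolation with DNase I step. Reporter abundance read by fluorescence after PCR and capillary separation; DMSO-normalised gain or loss fitting.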

[2] = target: CCAAT/enhancer-binding protein beta (Homo sapiens) (UniProt P17676); experiment: ATG_C_EBP_CIS: Attagene CIS-FACTORIAL HepG2 Assay for human CCAAT/Enhancer Binding Protein (C/EBP) beta (AID 2282927); settings: HepG2 Attagene cis-factorial transcription factor reporter; actives raise or lower the signal
Chain of CCAAT/enhancer-binding protein beta (Homo sapiens) (P17676 whole entry, looked up): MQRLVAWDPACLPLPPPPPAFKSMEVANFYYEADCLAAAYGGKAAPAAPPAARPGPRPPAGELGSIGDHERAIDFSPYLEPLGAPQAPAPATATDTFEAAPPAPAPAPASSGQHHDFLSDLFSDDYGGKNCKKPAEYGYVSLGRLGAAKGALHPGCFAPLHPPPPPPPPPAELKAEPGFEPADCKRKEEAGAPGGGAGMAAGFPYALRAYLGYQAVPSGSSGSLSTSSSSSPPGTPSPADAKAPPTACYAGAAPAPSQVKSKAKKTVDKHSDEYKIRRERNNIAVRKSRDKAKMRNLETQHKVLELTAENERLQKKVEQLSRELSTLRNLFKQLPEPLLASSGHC
Procedure, shortened: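 Changes in reporter mRNA, rather than exogenous chimeric receptor activity, reflect native C/EBP signalling in transfected HepG2 cells dosed for 24 h; transcripts are detected by RT-PCR and capillary electrophoresis.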

[3] = ATG_CMV_CIS: Attagene CIS-FACTORIAL HepG2 Assay for human CMV (Internal Marker) (AID 2282928); settings: HepG2 CMV promoter reporter, transcription factor profiling; actives raise or lower the signal;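 further: endpoint acts as a background internal control marker rather than a target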
Procedure, shortened: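 Bidirectional fits against DMSO are applied to reporter mRNA, read by RT-PCR with capillary electrophoresis, from HepG2 cells exposed 24 h. The endpoint serves as an internal CMV background marker within the cis-factorial reporter panel.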

[4] = ATG_DR4_LXR_CIS: Attagene CIS-FACTORIAL HepG2 Assay for human Liver X Receptor (LXR), DR4 submotif (AID 2282929); settings: HepG2 Attagene DR4 cis-reporter, mRNA transcription; actives raise or lower the signal
Procedure, shortened: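 Fluorescence intensity of labelled reporter cDNA fragments, separated by capillary electrophoresis, gives the signal. HepG2 cells bearing cis-regulated reporter constructs were treated 24 h; activity fitted bidirectionally relative to DMSO negative control.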

[5] = target: Aryl hydrocarbon receptor (Homo sapiens) (UniProt P35869); experiment: ATG_Ahr_CIS: Attagene CIS-FACTORIAL HepG2 Assay for human Aryl Hydrocarbon Receptor (Ahr) (AID 2282930); settings: HepG2 AhR cis-factorial reporter transcription; actives raise or lower the signal
Chain of Aryl hydrocarbon receptor (Homo sapiens) (P35869 whole entry, looked up): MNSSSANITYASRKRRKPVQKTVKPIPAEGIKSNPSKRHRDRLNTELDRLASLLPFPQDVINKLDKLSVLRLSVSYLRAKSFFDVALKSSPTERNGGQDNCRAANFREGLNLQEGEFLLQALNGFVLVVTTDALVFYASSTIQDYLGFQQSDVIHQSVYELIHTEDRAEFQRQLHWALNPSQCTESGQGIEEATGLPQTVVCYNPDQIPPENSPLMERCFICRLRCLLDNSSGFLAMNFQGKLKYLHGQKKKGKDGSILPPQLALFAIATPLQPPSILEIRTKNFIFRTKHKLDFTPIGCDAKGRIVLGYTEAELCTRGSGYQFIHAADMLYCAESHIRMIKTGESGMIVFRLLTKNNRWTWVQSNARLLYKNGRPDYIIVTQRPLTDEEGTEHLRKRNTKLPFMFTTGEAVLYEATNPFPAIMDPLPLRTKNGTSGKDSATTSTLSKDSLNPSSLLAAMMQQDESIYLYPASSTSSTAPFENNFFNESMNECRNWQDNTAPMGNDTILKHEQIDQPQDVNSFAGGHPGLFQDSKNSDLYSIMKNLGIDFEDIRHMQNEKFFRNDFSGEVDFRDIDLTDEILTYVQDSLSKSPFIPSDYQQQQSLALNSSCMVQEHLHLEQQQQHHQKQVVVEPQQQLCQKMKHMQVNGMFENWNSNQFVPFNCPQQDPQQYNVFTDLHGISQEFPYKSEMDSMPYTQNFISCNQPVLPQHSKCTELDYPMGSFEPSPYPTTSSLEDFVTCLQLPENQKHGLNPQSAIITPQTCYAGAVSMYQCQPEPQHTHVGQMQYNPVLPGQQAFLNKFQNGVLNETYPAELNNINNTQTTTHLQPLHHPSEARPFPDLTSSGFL
Procedure, shortened: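 HepG2, transient MRTU (cis) transfection, 24 h exposure. RNA → cDNA → PCR → 6-FAM primer extension → HpaI 2 h 37 C → CE. Fit: bidirectional, DMSO baseline.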

[6] = ATG_AP_1_CIS: Attagene CIS-FACTORIAL HepG2 Assay for human Activator Protein 1 (AP-1) (AID 2282931); settings: HepG2 Attagene cis-factorial AP-1 reporter mRNA; actives raise or lower the signal
Procedure, shortened: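 Multiplexed HepG2 reporter assay, 24 h dosing. mRNA induction detected by RT-PCR plus capillary electrophoresis. Activity fitted in both directions against DMSO.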

[7] = ATG_AP_2_CIS: Attagene CIS-FACTORIAL HepG2 Assay for human Activator Protein 2 (AP-2) (AID 2282932); settings: HepG2 AP-2 cis-reporter, Attagene transcription factor profiling; actives raise or lower the signal
Procedure, shortened: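 Transiently transfected HepG2 cells are exposed to chemical for 24 h. Reporter transcripts are then measured as fluorescence following RT-PCR and capillary separation, and gain- or loss-of-signal is fitted relative to DMSO.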

[8] = target: Transcription factor E2F1 (Homo sapiens) (UniProt Q01094); experiment: ATG_E2F_CIS: Attagene CIS-FACTORIAL HepG2 Assay for human E2F Transcription Factor 1 (AID 2282935); settings: HepG2 Attagene cis-reporter, E2F reporter RNA transcripts; actives raise or lower the signal
Chain of Transcription factor E2F1 (Homo sapiens) (Q01094 whole entry, looked up): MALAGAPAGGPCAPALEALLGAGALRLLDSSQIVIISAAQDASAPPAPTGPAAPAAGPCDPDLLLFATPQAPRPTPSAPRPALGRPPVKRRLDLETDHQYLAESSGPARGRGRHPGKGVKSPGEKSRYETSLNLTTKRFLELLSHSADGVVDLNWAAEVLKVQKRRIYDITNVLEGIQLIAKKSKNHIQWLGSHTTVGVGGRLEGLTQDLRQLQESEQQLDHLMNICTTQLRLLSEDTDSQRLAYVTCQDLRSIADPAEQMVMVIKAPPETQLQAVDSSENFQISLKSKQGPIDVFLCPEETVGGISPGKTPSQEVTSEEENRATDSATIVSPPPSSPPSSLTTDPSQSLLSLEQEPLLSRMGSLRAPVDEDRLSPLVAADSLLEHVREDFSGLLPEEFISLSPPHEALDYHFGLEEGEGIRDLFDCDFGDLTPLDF
Procedure, shortened: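 Fluorescent RT-PCR products, digested with HpaI for 2 h at 37 C, are separated by capillary electrophoresis. Source RNA comes from transfected HepG2 cultures treated for 24 h.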

[9] = ATG_E_Box_CIS: Attagene CIS-FACTORIAL HepG2 Assay for human Enhancer Box (E-box) (AID 2282936); settings: HepG2 E-box cis-reporter transcription, actives raise or lower the signal
Procedure, shortened: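 Fluorescent reporter fragments separated by capillary electrophoresis gave the signal; mRNA came from HepG2 cells transfected with cis-element reporters and treated 24 h. Curves fitted bidirectionally relative to DMSO controls.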

[10] = ATG_EGR_CIS: Attagene CIS-FACTORIAL HepG2 Assay for human Early Growth Response 1 (EGR1) (AID 2282938); settings: HepG2 Attagene CIS-FACTORIAL EGR reporter mRNA; actives raise or lower the signal
Procedure, shortened: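 Activity is taken as induction or loss of reporter mRNA versus DMSO, fitted bidirectionally. Transcripts from cis-regulated reporter units in transiently transfected HepG2 were measured after 24 h by RT-PCR with capillary electrophoresis.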

[11] = ATG_M_19_CIS: Attagene CIS-FACTORIAL HepG2 Assay for M19 Transcription Factor (Internal Marker) (AID 2282939); settings: HepG2 Attagene CIS-FACTORIAL M19 internal marker reporter; actives raise or lower the signal
Procedure, shortened: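 Following a 24 h exposure, RNA from transfected HepG2 cells was reverse-transcribed, PCR-amplified with reporter-specific primers, end-labelled with 6-FAM and HpaI-digested before capillary separation. Values represent gain or loss versus DMSO.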

[12] = ATG_ERE_CIS: Attagene CIS-FACTORIAL HepG2 Assay for Estrogen Response Element (ERE) (AID 2282940); settings: HepG2 ERE cis-reporter, Attagene RNA transcript; actives raise or lower the signal
Procedure, shortened: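 HepG2, transient cis-reporter units, 24 h exposure. RNA isolated, oligo(dT) RT, reporter-specific PCR, FAM extension, HpaI cut, CE detection. Gain/loss-of-signal vs DMSO.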

[13] = ATG_Ets_CIS: Attagene CIS-FACTORIAL HepG2 Assay for human Erythroblast Transformation Specific (ETS) (AID 2282941); settings: HepG2 ETS cis-reporter transcription, actives raise or lower the signal
Procedure, shortened: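 Endogenous transcription factor activity read as reporter mRNA via RT-PCR and capillary electrophoresis, with gain or loss fitted bidirectionally against DMSO. Human HepG2 liver cells, transiently transfected CIS reporter constructs, 24 h exposure.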

[14] = target: Hepatocyte nuclear factor 3-beta (Homo sapiens) (UniProt Q9Y261); experiment: ATG_FoxA2_CIS: Attagene CIS-FACTORIAL HepG2 Assay for human Forkhead box A2 (FOXA2) (AID 2282942); settings: HepG2 cis-reporter transcription factor activity, 24 h; actives raise or lower the signal
Chain of Hepatocyte nuclear factor 3-beta (Homo sapiens) (Q9Y261 whole entry, looked up): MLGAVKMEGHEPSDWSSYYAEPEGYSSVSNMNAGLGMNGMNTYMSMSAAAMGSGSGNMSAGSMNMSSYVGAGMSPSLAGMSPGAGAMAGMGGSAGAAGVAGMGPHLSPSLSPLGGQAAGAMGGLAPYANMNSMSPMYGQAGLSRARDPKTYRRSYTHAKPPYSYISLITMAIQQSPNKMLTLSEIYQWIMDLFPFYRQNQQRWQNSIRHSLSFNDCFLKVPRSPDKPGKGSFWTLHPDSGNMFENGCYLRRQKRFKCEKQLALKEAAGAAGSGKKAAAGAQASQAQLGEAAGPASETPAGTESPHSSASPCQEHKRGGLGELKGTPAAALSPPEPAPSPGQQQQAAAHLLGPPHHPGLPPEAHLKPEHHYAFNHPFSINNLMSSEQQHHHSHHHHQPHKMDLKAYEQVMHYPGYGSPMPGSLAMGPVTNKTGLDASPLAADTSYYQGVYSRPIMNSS
Procedure, shortened: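 Reporter transcript induction is measured by fluorescence after capillary electrophoresis of RT-PCR products from HepG2 cells exposed 24 h. Cis-regulated reporter units report endogenous factor activity; curves fitted both directions against DMSO.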

[15] = ATG_FoxO_CIS: Attagene CIS-FACTORIAL HepG2 Assay for human Forkhead box O (FoxO) (AID 2282943); settings: HepG2 Attagene cis-reporter, FoxO element, mRNA; actives raise or lower the signal
Procedure, shortened: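 Human hepatoma HepG2 cells carry transiently introduced reporter transcription units controlled by cis promoter elements. Chemical treatment lasted 24 h, and mRNA signal was compared with DMSO.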

[16] = ATG_GATA_CIS: Attagene CIS-FACTORIAL HepG2 Assay for human GATA Binding Protein (AID 2282944); settings: HepG2 GATA cis-element reporter, Attagene multiplex mRNA; actives raise or lower the signal
Procedure, shortened: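 DMSO serves as negative control and baseline for bidirectional fitting of reporter mRNA changes. HepG2 cells bearing transiently transfected cis-promoter reporters were exposed 24 h; transcripts detected via RT-PCR and capillary electrophoresis.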

[17] = ATG_M_61_CIS: Attagene CIS-FACTORIAL HepG2 Assay for M61 Transcription Factor (Internal Marker) (AID 2282937); settings: HepG2 Attagene CIS-FACTORIAL M61 internal marker reporter; actives raise or lower the signal
Procedure, shortened: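 Endogenous transcription factor activity in HepG2 is read through transiently transfected cis-element reporter units. After 24 h dosing, RNA undergoes reverse transcription, PCR and primer extension with 6-FAM before capillary electrophoresis; DMSO-referenced bidirectional fit.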

[18] = ATG_BRE_CIS: Attagene CIS-FACTORIAL HepG2 Assay for human Bone Morphogenetic Protein (BMP) Response Element (BRE) (AID 2282933); settings: HepG2 BMP response element reporter, Attagene transcription factor profiling; actives raise or lower the signal
Procedure, shortened: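 Gain- or loss-of-signal was derived by bidirectional fitting against DMSO controls. The signal came from reporter mRNA, measured by RT-PCR and capillary electrophoresis, in HepG2 cells transiently carrying multiple reporter units and dosed for 24 h.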

[19] = target: Retinoic acid receptor alpha (Homo sapiens) (UniProt P10276); experiment: ATG_DR5_RAR_CIS: Attagene CIS-FACTORIAL HepG2 Assay for human Retinoic Acid Receptor Alpha (RARE), DR5 submotif (AID 2282934); settings: HepG2 Attagene cis-factorial RARE DR5 reporter, mRNA; actives raise or lower the signal
Chain of Retinoic acid receptor alpha (Homo sapiens) (P10276 whole entry, looked up): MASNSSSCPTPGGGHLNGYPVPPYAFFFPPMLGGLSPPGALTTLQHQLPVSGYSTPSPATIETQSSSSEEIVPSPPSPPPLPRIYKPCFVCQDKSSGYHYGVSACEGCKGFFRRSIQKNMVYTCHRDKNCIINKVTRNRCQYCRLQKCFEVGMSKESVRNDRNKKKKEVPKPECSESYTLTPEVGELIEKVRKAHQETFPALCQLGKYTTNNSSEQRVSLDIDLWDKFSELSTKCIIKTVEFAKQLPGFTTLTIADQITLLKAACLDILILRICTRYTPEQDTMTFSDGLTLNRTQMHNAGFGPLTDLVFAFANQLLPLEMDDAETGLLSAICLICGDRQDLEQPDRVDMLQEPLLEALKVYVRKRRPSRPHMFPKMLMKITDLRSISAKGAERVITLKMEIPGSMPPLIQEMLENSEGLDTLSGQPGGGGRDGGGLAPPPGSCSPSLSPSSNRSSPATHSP
Procedure, shortened: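 HepG2, transient cis-reporter transfection, 24 h exposure. mRNA readout: RT-PCR, FAM label, HpaI cut, capillary electrophoresis. DMSO baseline, gain/loss fitting.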

Measured: AC50

Cc1cccc(C)c1
not listed: [17] | [18] | [19]
inactive: all other assays above

O=C(O)c1ccco1
not listed: [18] | [19]
inactive: all other assays above

CCCC[N+](C)(CCCC)CCCC
not listed: [6] | [17] | [19]
inactive: all other assays above

CCCCCCCOC(C)=O
active: [12] 3.71 µM
not listed: [18]
inactive: all other assays above

CCC(C)C1CCCCC1=O (configuration not stated)
not listed: [6] | [19]
inactive: all other assays above

COc1ccc(C(C)=O)cc1
not listed: [8] | [19]
inactive: all other assays above

CN(C)CCC=C1c2ccccc2CCc2ccccc21
active: [1] 33.4 µM | [4] 27 µM | [6] 61.2 µM | [10] 41 µM
not listed: [8] | [19]
inactive: all other assays above

c1ccc(Cc2ccccc2)cc1
active: [12] 100 µM
not listed: [6] | [19]
inactive: all other assays above

O=C(O)c1ccccc1O
not listed: [5]
inactive: all other assays above

CCCCN(CCCC)CCCCCCN(CCCC)CCCC
not listed: [6] | [18]
inactive: all other assays above

CCCCOCCOCCOCCO
not listed: [6]
inactive: all other assays above

Cc1ccc(C(C)(C)O)cc1
not listed: [6] | [8] | [19]
inactive: all other assays above

CC1=CCC(C(C)C)=CC1
not listed: [6] | [8] | [13] | [19]
inactive: all other assays above

COc1ccc(OC)cc1
not listed: [8] | [19]
inactive: all other assays above

c1ccc(OCCOc2ccccc2)cc1
not listed: [5] | [6] | [19]
inactive: all other assays above

S=c1[nH][nH]c(=S)s1
not listed: [4] | [6] | [8] | [19]
inactive: all other assays above

CCOC(=O)CC1(C)OCC(C)O1 (configuration not stated)
not listed: [4] | [6]
inactive: all other assays above

CC(=O)c1cccnc1
not listed: [4] | [6] | [8] | [19]
inactive: all other assays above

ClCCOCCOCCCl
not listed: [4] | [8]
inactive: all other assays above

OC[C@@H](O)[C@H](O)[C@@H](O)[C@@H](O)CO
active: [12] 30.1 µM
not listed: [4] | [19]
inactive: all other assays above

CCCCC(CC)COCCO (configuration not stated)
active: [5] 19.8 µM
not listed: [4] | [17] | [19]
inactive: all other assays above

CN(C)c1ccc(C=O)cc1
not listed: [5] | [6] | [17] | [19]
inactive: all other assays above

c1ccc2c(c1)-c1ccc3ccc4cccc5cc-2c1c3c45
active: [12] 0.374 µM | [14] 0.381 µM
not listed: [5] | [8] | [18] | [19]
inactive: all other assays above

C=C(C)C(=O)OCCC(C)OC(=O)C(=C)C (configuration not stated)
not listed: [5] | [6] | [18] | [19]
inactive: all other assays above

CC(=O)c1ccc2ccccc2c1
active: [5] 3.53 µM
not listed: [4] | [19]
inactive: all other assays above

CCCCCCOC(C)=O
not listed: [4] | [6] | [17] | [18] | [19]
inactive: all other assays above

CCCCCCCCCCO[C@@H]1O[C@H](CO)[C@@H](O)[C@H](O)[C@H]1O
active: [4] 125 µM
not listed: [5] | [6]
inactive: all other assays above

CCCCCCCCCCCCCCCCCC(=O)OCCCCCCCCCCCCCC(C)C
active: [12] 28.7 µM
not listed: [4] | [19]
inactive: all other assays above

CC1(C)CC(=O)CC(C)(C)N1
not listed: [4] | [6] | [8] | [19]
inactive: all other assays above

CCCOC(=O)CC
not listed: [5] | [6] | [19]
inactive: all other assays above

O=C(O)c1cc2ccccc2cc1O
not listed: [4] | [5]
inactive: all other assays above
